PubChem BioAssay (EPA / NIEHS)
Values joined by “and” are separate entries in the source; they are usually repeats but may differ in a detail not shown here. Equal values may be shown once. The source holds several records for some structures; these can differ, active in one and inactive in another. Active and inactive are the calls of the source. The calls were made as follows: active = hit-call score of the fitted dose curve at least 0.9, where 1 is the maximum; inactive = score below 0.9.

Experiments:
[1] = read-out: Interferon-gamma inducible Protein 10 (IP10), CXCL10 (gene 3627); experiment: BSK_hDFCGF_IP10: BioMAP Diversity Plus: hDFCGF Assay for Interferon-gamma inducible Protein 10 (IP10) Biomarker Activity (AID 2283053); conditions: primary human foreskin fibroblasts; actives raise or lower the signal
Summary of the method: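 ELISA read-out of IP-10 (CXCL10) from primary human skin fibroblasts, 24 h after compound addition. Gain or loss of signal versus DMSO baseline, bidirectional curve fitting.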

[2] = read-out: Urokinase-type plasminogen activator receptor (uPAR), PLAUR (gene 5329); experiment: BSK_CASM3C_uPAR: BioMAP Diversity Plus: CASM3C Assay for Urokinase-type plasminogen activator receptor (uPAR) Biomarker Activity (AID 2283054); conditions: primary human coronary artery smooth muscle cells; actives raise or lower the signal;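 also: cell-surface uPAR protein level quantified by ELISA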
[3] = read-out: Vascular cell adhesion molecule 1 (VCAM1), VCAM1 (gene 7412); experiment: BSK_CASM3C_VCAM1: BioMAP Diversity Plus: CASM3C Assay for Vascular cell adhesion molecule 1 (VCAM1) Biomarker Activity (AID 2283055); conditions: primary human coronary artery smooth muscle cells; actives raise or lower the signal;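 also: VCAM-1 protein level quantified by ELISA on the cells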
[4] = read-out: Collagen III, COL3A1 (gene 1281); experiment: BSK_hDFCGF_CollagenIII: BioMAP Diversity Plus: hDFCGF Assay for Collagen III Biomarker Activity (AID 2283056); conditions: primary human foreskin fibroblasts; actives raise or lower the signal
Summary of the method: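 ELISA read-out of collagen III from human skin fibroblast cultures sampled 24 h post-dosing. Values were derived by bidirectional fitting relative to the DMSO vehicle control.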

[5] = read-out: Epidermal growth factor receptor (EGFR), EGFR (gene 1956); experiment: BSK_hDFCGF_EGFR: BioMAP Diversity Plus: hDFCGF Assay for Epidermal growth factor receptor (EGFR) Biomarker Activity (AID 2283057); conditions: primary human foreskin fibroblasts; actives raise or lower the signal
Summary of the method: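 ELISA readout of EGFR on human dermal fibroblasts (primary foreskin cells), 24 h post-dosing; bidirectional curve fit vs DMSO baseline, gain or loss of signal scored.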

[6] = read-out: Interleukin-8 (IL8), CXCL8 (gene 3576); experiment: BSK_hDFCGF_IL8: BioMAP Diversity Plus: hDFCGF Assay for Interleukin-8 (IL8) Biomarker Activity (AID 2283058); conditions: primary human foreskin fibroblasts; actives raise or lower the signal
Summary of the method: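 Cells used are human skin primary fibroblasts. Chemical is added, cultures run 24 h, then IL-8 is quantified by ELISA, and gain or loss versus DMSO control is fitted in both directions.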

[7] = BSK_hDFCGF_Proliferation: Cell Proliferation Assessment in the BioMAP Diversity Plus: hDFCGF Assay (AID 2283059); conditions: primary human foreskin fibroblasts;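 also: curves fitted for both rise and fall of signal versus DMSO baseline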
Summary of the method: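 Steps: dose primary human dermal fibroblasts (foreskin); […] fix in 10% TCA; stain with 0.1% SRB; read 560 nm; fit gain or loss of signal against DMSO.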

[8] = read-out: Macrophage colony-stimulating factor (MCSF), CSF1 (gene 1435); experiment: BSK_hDFCGF_MCSF: BioMAP Diversity Plus: hDFCGF Assay for Macrophage colony-stimulating factor (MCSF) Biomarker Activity (AID 2283060); conditions: primary human foreskin fibroblasts; actives raise or lower the signal
Summary of the method: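 Primary human foreskin fibroblasts dosed with chemical; 24 h later, M-CSF quantified by ELISA; curves fitted in both directions vs DMSO negative control.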

[9] = BSK_hDFCGF_SRB: Viability Assessment in the BioMAP Diversity Plus: hDFCGF Assay (AID 2283061); conditions: primary human foreskin fibroblasts;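 also: cells exposed to compound for 24 h before the read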
Summary of the method: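 Readout is SRB absorbance at 560 nm, reflecting total protein in parallel cultures of human foreskin fibroblasts harvested 24 h after chemical dosing. Activity was fitted bidirectionally relative to DMSO.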

[10] = read-out: TIMP metallopeptidase inhibitor 1 (TIMP1), TIMP1 (gene 7076); experiment: BSK_hDFCGF_TIMP1: BioMAP Diversity Plus: hDFCGF Assay for TIMP metallopeptidase inhibitor 1 (TIMP1) Biomarker Activity (AID 2283062); conditions: primary human foreskin fibroblasts; actives raise or lower the signal
Summary of the method: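 Human skin fibroblasts (primary), hDFCGF system; compound exposure 24 h; TIMP-1 by ELISA; bidirectional fit vs DMSO negative control; overt cytotoxicity by SRB in parallel wells.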

Measured: AC50

Cn1c(=O)cc(Oc2ccc(F)cc2F)c2cnc(NCC(C)(C)O)nc21
active: [1] 1.15 µM | [8] 0.691 µM
not listed: [10]
inactive: all other assays above

CCOC(=O)c1ccc(C2CCC(NC[C@H](O)COc3ccc(O)c(NS(C)(=O)=O)c3)CC2)cc1 (some centres undefined)
active: [1] 21.8 µM | [3] 18.7 µM | [4] 13.4 µM | [5] 6.27 µM | [6] 27.2 µM | [7] 1.75 µM | [8] 10.2 µM | [9] 5.64 µM
inactive: [2]

CN(C)c1ccc(N=NS(=O)(=O)O)cc1
active: [4] 4.35 µM | [7] 12.8 µM | [8] 9.62 µM
not listed: [10]
inactive: all other assays above

Cc1ccc(N)cc1O
active: [7] 23.9 µM
not listed: [10]
inactive: all other assays above

On1ccccc1=S
active: [1] 0.422 µM | [2] 25.6 µM | [4] 1.41 µM | [6] 0.791 µM | [7] 0.148 µM | [8] 0.892 µM | [9] 1.74 µM
inactive: [3] | [5]

CCCCCCCCCCCCCCCO
active: [7] 20 µM
not listed: [10]
inactive: all other assays above

O=C1CCCCCN1
not listed: [10]
inactive: all other assays above

CC1=CC(=O)CC(C)(C)C1
not listed: [10]
inactive: all other assays above

C=CC(=C)CCC=C(C)C
not listed: [10]
inactive: all other assays above

CCCCC(CC)COC(=O)c1ccc(C(=O)OCC(CC)CCCC)cc1 (centres undefined)
not listed: [10]
inactive: all other assays above

COc1ccc(-n2nc(C(F)F)cc2-c2ccc(S(C)=O)cc2)cc1 (centres undefined)
not listed: [10]
inactive: all other assays above

CC(O)CN(CCN(CC(C)O)CC(C)O)CC(C)O (centres undefined)
not listed: [10]
inactive: all other assays above

C[C@](N)(Cc1ccc(O)c(O)c1)C(=O)O
active: [1] 23.2 µM | [7] 12.5 µM | [8] 26.6 µM
not listed: [10]
inactive: all other assays above

O=C(O)c1cc(N=Nc2ccc(S(=O)(=O)Nc3ccccn3)cc2)ccc1O
not listed: [10]
inactive: all other assays above

COC(=O)CC(=O)OC
not listed: [10]
inactive: all other assays above

CC[C@H]1CC[C@H](NCc2cc3c(cc2OC)[C@H]2C[C@H]2C(=O)N3C)[C@H](c2ccccc2)N1
active: [4] 1.57 µM | [7] 20 µM
not listed: [10]
inactive: all other assays above

Cn1cnc([N+](=O)[O-])c1Sc1ncnc2nc[nH]c12
active: [1] 4.43 µM and 7.98 µM | [3] 15.6 µM and 8.5 µM | [4] 4.26 µM | [7] 19.9 µM | [8] 7.13 µM and 9.58 µM
inactive: [1] | [2] | [3] | [4] | [5] | [6] | [7] | [8] | [9] | [10]

C1=CCCC=CCCC=CCC1
not listed: [10]
inactive: all other assays above

Nc1nc2ncc(CNc3ccc(C(=O)N[C@@H](CCC(=O)O)C(=O)O)cc3)nc2c(=O)[nH]1
not listed: [10]
inactive: all other assays above

CCCCC(CC)COC(=O)CCCCCCCCC(=O)OCC(CC)CCCC (centres undefined)
active: [1] 6.18 µM
not listed: [10]
inactive: all other assays above

CC(=O)c1ccc2c(c1)[C@H](NC(=O)c1ccc(F)cc1)[C@@H](O)C(C)(C)O2
not listed: [10]
inactive: all other assays above

COCCOCCOCCOC
not listed: [10]
inactive: all other assays above
